Measurements reported in PubChem BioAssay AID493169 (National Center for Advancing Translational Sciences (NCATS), 2011).
Inconclusive results are not listed. Unmarked numbers belong to inactive results. The source made the active and inactive calls. Calls follow the shape of the dose curve; as a rule, active = well fitted inhibition curve with a large enough effect; inconclusive = small, poorly fitted or top-dose-only effect; inactive = flat fitted curve, though single readings scatter.

Assay: CHOP2 Reporter Counterscreen Assay for Inhibitors of Ubiquitin-specific Protease USP2a;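 also: activated enterokinase alone at 50 pM in a cell-free format rather than USP2a or CHOP2; nearly all actives have a fitted effect of over 55% in size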
Details: purified enterokinase, fluorogenic substrate, 485/531 nm; series mostly up to 38.3 µM; activity change, negative = inhibition: at the top concentration
Outline: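 Fluorescence (485/531 nm) read 10 min after adding 25nM reporter substrate to 50 pM activated EK preincubated 30 min RT with compound; Tris pH 8.0/CaCl2/CHAPS buffer. Data normalized to buffer-alone inhibition; concentration-response curves fitted.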
% is scaled to controls: 0 for no effect and ±100 for the full control effect; potency is read from the fitted curve at half-maximal effect.

| SMILES | activity change, negative = inhibition [%] | Potency |
| --- | --- | --- |
| CCOc1cccc(NC(=O)/C(C#N)=C\c2cn(CC(=O)O)c3ccccc23)c1 | -10.4 |  |
| CC(C)(C)c1cc(Br)ccc1OCC(=O)Nc1ncn[nH]1 | 4.35 |  |
| CCN(C[C@H]1N[C@@](CC)(C(=O)OC)[C@H]2C(=O)N(Cc3ccccc3)C(=O)[C@@H]12)C(=O)Nc1ccc(C)cc1 | -3.12 |  |
| O=C1S/C(=C\C=C\c2ccco2)C(=O)N1c1ccc(O)cc1 |  | 10 µM (active) |
| COC(=O)CSc1nnc(NC(=O)C2CC(=O)N(c3ccc(F)cc3)C2)s1 (centres undefined) |  | 10 µM (active) |
| Cc1ccc2[nH]c(=O)c(COC(=O)c3ccccn3)cc2c1 | 5.1 |  |
| Cc1cc(C(=O)OCC(=O)c2cccc([N+](=O)[O-])c2)c2cccc(C)c2n1 | 0.46 |  |
| O=C(NCC(c1cccnc1)N1CCN(c2ccc(F)cc2)CC1)OCc1ccccc1 (centres undefined) | 4.77 |  |
| COc1ccc(C2CC(=O)N3CN(c4ccccc4F)CSC3=C2C#N)cc1OC (centres undefined) | -1.25 |  |
| CCNC(=S)N/N=C/c1cn(Cc2ccc(F)cc2)c2ccccc12 | -1.81 |  |
| O=C(NCCCN1CCCC1=O)c1cccc(N2CCCC2=O)c1 | 2.06 |  |
| C#CCOCCOCCOCCNc1nc(N2CCN(C(=O)CCCCCCCCCCNC(=O)[C@H]([C@@H](C)CC)n3cc(CCCCCN)nn3)CC2)nc(N2CCN(C(=O)CCCCCCCCCCNC(=O)[C@H](CCCCN)n3cc(CCCC(=O)O)nn3)CC2)n1 |  | 7.94 µM (active) |
| COc1ccc(NC(=O)CSc2nc3sc(C)cc3c(=O)n2C)c(OC)c1 | -4.63 |  |
| CC1=NN(c2ccc(C)cc2)C(=O)/C1=C/c1ccc(-c2cc([N+](=O)[O-])ccc2O)o1 |  | 11.2 µM (active) |
